From PubChem BioAssay
CtBP-E1A blk = qHTS Assay for Inhibitors of the CtBP/E1A Interaction | AlphaScreen GST-E1A/His-CtBP binding, 1536-well; hits give low values | activity change, % (concentration not given with the values) | 340,000 tested, 0.49% active | AID 651724, 2012; in the data active means activity change below about -65%; inconclusive means mostly about -30% to -63%
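Homogeneous bead-based format: GST-tagged E1A captured on glutathione donor beads, His-tagged CtBP on nickel acceptor beads; compounds precede bead addition by 2 h at 37 °C.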
HP1b chromo inh = HTS for Inhibitors of HP1-beta Chromodomain Interactions with Methylated Histone Tails. Chromobox protein homolog 1 (Homo sapiens), P83916. AlphaScreen HP1-beta / biotin-H3K9me3 peptide binding. Potency, µM (top dose mostly 114 µM), most hits filed as inhibitors. 390,000 tested, 0.56% active. AID 540317, 2011; further: nearly all actives have a fitted effect of over 70% in size
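AlphaScreen: HP1-beta (50 nM) preformed 30 min with biotin-H3(1-18)K9me3 peptide (50 nM) in PBS pH 7.4, 0.01% Tween-20. Compound added for 30 min at RT, then streptavidin donor/nickel chelate acceptor beads (10 ug/mL) for 30 min.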
Six1-Eya2 blk = qHTS Assay for Inhibitors of the Six1/Eya2 Interaction | Homeobox protein SIX1 (Homo sapiens) + Protein phosphatase EYA2 (Homo sapiens), … | AlphaScreen GST-Six1/His-Eya2 binding, biochemical; hits give low values | activity change, % (no concentration beside the values) | 360,000 tested, 0.56% active; in the data active means activity change below about -65%; inconclusive means mostly about -30% to -63%
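Six1/Eya2 binding was read as AlphaScreen signal after compounds were pinned into GST-Six1 plus His-tagged Eya2 (5X stock 250/500 nM) in pH 8.0 Tris/NaCl/TCEP buffer, beads added, then incubated 1 h, 37 C, dark.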
G9a inh = qHTS Assay for Inhibitors of Histone Lysine Methyltransferase G9a. G9a H3K9 monomethylation, AlphaScreen, 2 h. Potency, µM (highest dose often 102 µM), usual class: inhibitors. 350,000 tested, 8.8% active. AID 504332, 2011; further: nearly all actives have a fitted effect of over 75% in size
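Using a bead-based AlphaScreen, monomethylated H3K9 product from 2 h room-temperature reactions (G9a 20 nM, peptide 500 nM, SAM 20 uM) was detected with 0.5 ug/mL rabbit anti-H3K9me1 antibody.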
BAZ2B block = qHTS Assay for Inhibitors of BAZ2B; 360,000 tested, 4.4% active; AlphaScreen BAZ2B-H3K14Ac peptide displacement; AID 504333, 2011; Potency, µM (series often up to 114 µM), actives largely listed as inhibitors; Bromodomain adjacent to zinc finger domain protein 2B (Homo sapiens), Q9UIF8; further: nearly all actives have a fitted effect of over 60% in size
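AlphaScreen displacement: compounds (up to 110uM) incubated 30 min at room temperature with a preformed 50 nM BAZ2B/50 nM biotinylated H3K14Ac peptide complex in PBS pH 7.4 with Tween-20. Donor and acceptor beads at 10 ug/mL final added, 20 min light-protected before reading.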
JMJD2A Tudor inh = qHTS Assay for Inhibitors of JMJD2A-Tudor Domain | AID 504339, 2011 | 390,000 tested, 4.4% active | AlphaScreen JMJD2A-Tudor / H3K4me3 peptide binding | Potency, µM (doses to about 114 µM), actives largely listed as inhibitors | Lysine-specific demethylase 4A (Homo sapiens), O75164; further: nearly all actives have a fitted effect of over 50% in size
A number is an active result; n = inactive; u = inconclusive; x = no result shown; ! = not active in a repeat; [ ] = remark or other dose. Sampled rows, rich in hits. Any-hit rate of the full collection: about 10%. Unless noted, the call rests on the fitted dose curve; in most records, active means well fitted inhibition curve with a large enough effect; inconclusive means small, poorly fitted or top-dose-only effect; inactive means no such curve, though single readings can be large or run the other way.

SMILES | CtBP-E1A blk | HP1b chromo inh | Six1-Eya2 blk | G9a inh | BAZ2B block | JMJD2A Tudor inh
O=C(CCS(=O)(=O)Cc1ccccc1)Nc1nc2c(s1)CCCC2 | n | n | n | n[12.7 µM] | n | n
CN(C)CCOCCOc1ccccc1-c1ccccc1 | n | u | n | n[0.501 µM] | 20µM | 2.8µM
COc1ccc(OC)c(NC(=O)COc2ccc(S(=O)(=O)N3CCCC3)cc2)c1 | n | n | n | 40µM | n | n
CCOc1ccc(-n2c(SCC(=O)Nc3ccc(F)cc3)nc3c([nH]c4ccccc43)c2=O)cc1 | x | n | x | n | n | n
O=P(CCc1ccccc1)(c1ccccc1)c1ccccc1 | n | n | n | x | x | n
CN(C)S(=O)(=O)c1cccc(NC(=S)Nc2cccc3cnccc23)c1 | u | u | n | x | n | n
CC1=C(C(=O)Nc2ccccc2)C(c2ccc[nH]2)n2ncnc2N1 (stereo not given) | x | n | x | u | 8.9µM | 22µM
Cc1cccc(CN2C(=O)/C(=C\c3ccc(C(=O)NCCN4CCOCC4)cc3)Sc3ccccc32)c1 | n | n | n | x | u | u
O=C(c1ccc2c(=O)n(CC3CCCO3)c(=S)[nH]c2c1)N1CCN(C(=O)c2ccco2)CC1 (stereo not given) | x | n | x | x | x | u
Cc1ccc(NS(=O)(=O)c2cc3c(cc2Cl)CCC(=O)N3)cc1Cl | x | x | x | x | x | n
Cc1cc(N2CCN(c3ccccc3Cl)CC2)n2cc(-c3ccccc3)nc2n1 | n | n | n | 50µM | u | u
CC(=O)Nc1ccc(NC(=O)c2ccc(CN3CCc4ccccc4C3)cc2)cc1 | n | n | n | n | n | n
COc1cc(-c2nc(C)c(C(C)=O)n2O)ccc1OCC(=O)Nc1ccc(F)cc1 | n | n | n | n | u | n
COc1ccc(C(=O)Nc2nncs2)cc1S(=O)(=O)N1CC(c2ccccc2)CC1=O (stereo not given) | n | n | n | 50.1µM | n | n
Oc1ccc(C=NNC(=S)Nc2ccc(F)cc2)c(O)c1 | -93 | n | -80 | x | x | u
O=C(c1ccc(Br)s1)N(Cc1cccnc1)c1nc2ccc(F)cc2s1 | x | n | x | u | n | n
CCc1cc(=O)oc2c(C)c(O)c(CN3CCCCC3)cc12 | n | n | n | n | n | 79.4µM
CCCSc1ncc(Cl)c(C(=O)Nc2sc(C(C)=O)c(C)c2C(=O)OCC)n1 | x | n | x | n | n | n
NNC(=O)C(=O)Nc1ccc(O)cc1 | x | n | n | 16µM | n | n
O=C(COC(=O)/C=C/c1cccc(Cl)c1)Nc1ccc2[nH]c(=O)[nH]c2c1 | n | n | n | 32µM | n | n
Nc1ccc2c(c1Cl)C(=O)c1ccc(N)c(Cl)c1C2=O | x | n | -78 | 25µM | 56µM | 56µM
COc1cccc(C(O)c2nc(-c3ccc4ccccc4c3)cs2)c1 (stereo not given) | n | x | n | x | x | x
O=C(O)c1cccc(-n2c(-c3cnccn3)n[nH]c2=S)c1 | n | n | n | 10µM | u | n
Cc1cc(C)cc(C(O)c2ncc(-c3ccccc3C)[nH]2)c1 (stereo not given) | n | x | n | x | x | x
CC(C)[C@@H]1Cc2[nH]c(=O)[nH]c(=O)c2[C@H](C)O1 | n | x | n | x | x | x
SMILES | CtBP-E1A blk | HP1b chromo inh | Six1-Eya2 blk | G9a inh | BAZ2B block | JMJD2A Tudor inh
CCC(CC)=N/N=C/c1c(O)n(CC)c2cc(C3=NNC(=O)CC3)ccc12 | n | n | u | 3.5µM | n | n
N#CCc1ccc(C(=O)c2ccccc2F)s1 | n | n | n | u | 50µM | n
COc1ccccc1C(=O)Nc1ccc(C(=O)OCc2cc(=O)n3nc(C4CC4)sc3n2)cc1 | x | n | x | n | n | n
CCC1CSC(Nc2ccc(C(=O)/C=C/c3cccc(C)c3)cc2)=N1 (stereo not given) | n | n | n | 2.82µM | u | n
CCN1CCN(Cc2ccc(NC(=O)c3ccc(C)c(NC(=O)c4ccnnc4)c3)cc2C(F)(F)F)CC1 | n | n | n | n[12.7 µM] | n | n
O=C(CCc1nc2ccccc2c(=O)[nH]1)Nc1nc(-c2cccs2)cs1 | n | n | n | 45µM | n | n
C[C@H](NC(=O)OC(C)(C)C)C(=O)N/N=C/c1cccc2nccnc12 | n | n | n | u | u | n
NS(=O)(=O)c1ccc(NC(=S)NCc2cccs2)cc1 | x | n | n | 35µM | n | n[11.4 µM]
